# Source: the supplement of paper PMC6897291
# Where a name gives a salt, the structure may show the parent alone.
# Legend:
# U-2932 [1] = test: growth inhibition by drug alone (1 - RLU/untreated control) (fraction); higher = stronger inhibition; details: 177Lu-lilotomab satetraxetan 0 ug/ml
# Summary of the method: (§1)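 Compound doses on the pre-printed Selleck Cambridge Cancer Compound library plates were 10/100 nM for RIVA cells and 10/1,000 nM for U-2932 cells, seeded at 3,000 cells/well. Before seeding, cells were washed after 18 h with or without a radiolabelled anti-CD37 antibody conjugate (~600 MBq/mg; 0.5 µg/ml RIVA, 1 µg/ml U-2932). Growth inhibition was derived from RealTime-Glo luminescence relative to untreated no-drug control wells. Readings were taken daily starting on day 3, each after 1 h at 37°C, and each well's RLU was divided by the mean of 48 such wells per plate and subtracted from 1.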
# U-2932 [2] = test: growth inhibition by drug plus 177Lu-lilotomab satetraxetan (1 - RLU/untreated control) (fraction); higher = stronger inhibition; details: 177Lu-lilotomab satetraxetan 1 ug/ml
# Summary of the method: as §1
# RIVA [3] = test: as above; details: 177Lu-lilotomab satetraxetan 0.5 ug/ml
# Summary of the method: as §1
# RIVA [4] = test: growth inhibition by drug alone (1 - RLU/untreated control) (fraction); higher = stronger inhibition; details: 177Lu-lilotomab satetraxetan 0 ug/ml
# Summary of the method: as §1
Structure (SMILES),"growth inhibition by drug alone (U-2932 [1]; 10 nM, time (day): 3)","growth inhibition by drug alone (U-2932 [1]; 10 nM, time (day): 4)","growth inhibition by drug alone (U-2932 [1]; 10 nM, time (day): 5)","growth inhibition by drug alone (U-2932 [1]; 10 nM, time (day): 6)","growth inhibition by drug alone (U-2932 [1]; 1000 nM, time (day): 3)","growth inhibition by drug alone (U-2932 [1]; 1000 nM, time (day): 4)","growth inhibition by drug alone (U-2932 [1]; 1000 nM, time (day): 5)","growth inhibition by drug alone (U-2932 [1]; 1000 nM, time (day): 6)","growth inhibition by drug plus 177Lu-lilotomab satetraxetan (U-2932 [2]; 10 nM, time (day): 3)","growth inhibition by drug plus 177Lu-lilotomab satetraxetan (U-2932 [2]; 10 nM, time (day): 4)","growth inhibition by drug plus 177Lu-lilotomab satetraxetan (U-2932 [2]; 10 nM, time (day): 5)","growth inhibition by drug plus 177Lu-lilotomab satetraxetan (U-2932 [2]; 10 nM, time (day): 6)","growth inhibition by drug plus 177Lu-lilotomab satetraxetan (U-2932 [2]; 1000 nM, time (day): 3)","growth inhibition by drug plus 177Lu-lilotomab satetraxetan (U-2932 [2]; 1000 nM, time (day): 4)","growth inhibition by drug plus 177Lu-lilotomab satetraxetan (U-2932 [2]; 1000 nM, time (day): 5)","growth inhibition by drug plus 177Lu-lilotomab satetraxetan (U-2932 [2]; 1000 nM, time (day): 6)","growth inhibition by drug plus 177Lu-lilotomab satetraxetan (RIVA [3]; 10 nM, time (day): 3)","growth inhibition by drug plus 177Lu-lilotomab satetraxetan (RIVA [3]; 10 nM, time (day): 4)","growth inhibition by drug plus 177Lu-lilotomab satetraxetan (RIVA [3]; 10 nM, time (day): 5)","growth inhibition by drug plus 177Lu-lilotomab satetraxetan (RIVA [3]; 10 nM, time (day): 6)","growth inhibition by drug plus 177Lu-lilotomab satetraxetan (RIVA [3]; 100 nM, time (day): 3)","growth inhibition by drug plus 177Lu-lilotomab satetraxetan (RIVA [3]; 100 nM, time (day): 4)","growth inhibition by drug plus 177Lu-lilotomab satetraxetan (RIVA [3]; 100 nM, time (day): 5)","growth inhibition by drug plus 177Lu-lilotomab satetraxetan (RIVA [3]; 100 nM, time (day): 6)","growth inhibition by drug alone (RIVA [4]; 10 nM, time (day): 3)","growth inhibition by drug alone (RIVA [4]; 10 nM, time (day): 4)","growth inhibition by drug alone (RIVA [4]; 10 nM, time (day): 5)","growth inhibition by drug alone (RIVA [4]; 10 nM, time (day): 6)","growth inhibition by drug alone (RIVA [4]; 100 nM, time (day): 3)","growth inhibition by drug alone (RIVA [4]; 100 nM, time (day): 4)","growth inhibition by drug alone (RIVA [4]; 100 nM, time (day): 5)","growth inhibition by drug alone (RIVA [4]; 100 nM, time (day): 6)"
C=CC(=O)Nc1cccc(Oc2nc(Nc3ccc(N4CCN(C)CC4)cc3OC)ncc2Cl)c1,-0.0921,-0.0614,-0.0383,0.12,0.122,0.0694,0.0278,0.0218,-0.102,-0.073,-0.0211,0.138,0.163,0.104,0.0972,0.216,0.397,0.494,0.517,0.516,0.215,0.265,0.299,0.321,,,,,,,,
COc1cc2ncnc(-n3nc(-c4ccccn4)nc3N)c2cc1OC,0.133,0.114,0.0839,0.0512,0.057,0.0631,0.00213,-0.164,0.0575,0.105,0.1,0.113,-0.00115,0.0649,0.0622,0.0772,0.485,0.573,0.58,0.588,0.535,0.578,0.579,0.559,-0.00526,0.0304,-0.00529,-0.18,-0.0276,-0.0495,-0.074,-0.143
Cc1ccc(NC(=O)c2ccc(CN3CCN(C)CC3)cc2)cc1Nc1nccc(-c2cccnc2)n1 [Imatinib (Gleevec)],0.114,0.0795,0.0573,-0.108,-0.0113,-0.0535,-0.0116,-0.0612,-0.0306,0.0247,0.124,0.134,-0.0872,-0.0527,0.073,0.171,0.424,0.545,0.568,0.595,0.301,0.444,0.462,0.483,,,,,,,,
CC[C@@H]1C(=O)N(C)c2cnc(Nc3ccc(C(=O)N[C@H]4CC[C@H](N5CCN(CC6CC6)CC5)CC4)cc3OC)nc2N1C(C)C [BI6727 (Volasertib)],0.335,0.327,0.308,0.37,0.962,0.975,0.98,0.982,0.255,0.307,0.34,0.465,0.917,0.946,0.965,0.977,0.631,0.702,0.726,0.726,0.939,0.964,0.975,0.981,0.23,0.19,0.153,0.0282,0.943,0.962,0.969,0.971
CN(C)Cc1ccc(-c2nc3cccc4c3n2CCNC4=O)cc1,0.121,0.0696,-0.0285,-0.000931,0.038,0.056,-0.00883,-0.203,0.00803,0.0491,0.0539,0.0786,0.0336,0.127,0.116,0.183,0.564,0.632,0.638,0.652,0.585,0.642,0.654,0.657,-0.0131,0.0265,-0.0439,-0.223,-0.0162,0.0398,0.00266,-0.0877
COc1ccc(/C=C\c2cc(OC)c(OC)c(OC)c2)cc1O [Combretastatin A4],0.967,0.973,0.979,0.983,0.965,0.975,0.981,0.985,0.971,0.978,0.983,0.986,0.965,0.979,0.985,0.988,0.964,0.976,0.98,0.984,0.936,0.949,0.963,0.971,,,,,,,,
CC(=O)[C@]1(O)Cc2c(O)c3c(c(O)c2[C@@H](O[C@H]2C[C@H](N)[C@H](O)[C@H](C)O2)C1)C(=O)c1ccccc1C3=O [Idarubicin HCl],0.517,0.599,0.684,0.751,0.962,0.973,0.977,0.98,0.584,0.712,0.817,0.881,0.972,0.979,0.981,0.985,0.924,0.947,0.964,0.971,0.831,0.89,0.913,0.939,0.685,0.744,0.786,0.827,0.781,0.825,0.851,0.883
CC(C)C[C@H](NC(=O)CNC(=O)c1cc(Cl)ccc1Cl)B1OC(=O)C(CC(=O)O)(CC(=O)O)O1,0.0922,0.0916,0.0981,-0.0316,0.985,0.984,0.984,0.984,0.0116,0.0804,0.149,0.155,0.984,0.985,0.986,0.988,0.542,0.596,0.606,0.609,0.64,0.701,0.698,0.645,-0.0185,0.0392,-0.0726,-0.362,0.319,0.4,0.359,0.21
CNC(=O)c1ccc(N2C(=S)N(c3ccc(C#N)c(C(F)(F)F)c3)C(=O)C2(C)C)cc1F [MDV3100 (Enzalutamide)],0.0921,0.0374,-0.126,-0.107,0.019,0.0335,-0.0413,-0.0245,0.0217,0.0789,0.128,0.16,0.0172,0.0892,0.116,0.182,0.559,0.587,0.59,0.602,0.519,0.555,0.553,0.556,,,,,,,,
CS(=O)(=O)N1CCc2c(-c3cnc(N)nc3)nc(N3CCOCC3)nc21,0.149,0.108,-0.0352,-0.0152,0.351,0.362,0.336,0.366,0.0821,0.0867,0.0957,0.135,0.216,0.214,0.223,0.326,0.395,0.499,0.537,0.543,0.451,0.434,0.439,0.428,,,,,,,,
CN(CCOc1ccc(CC2SC(=O)NC2=O)cc1)c1ccccn1 (stereo not drawn) [Rosiglitazone (Avandia)],0.068,0.0368,-0.0298,-0.117,-0.0124,0.0197,-0.0667,-0.236,-0.0122,0.00577,0.0405,0.0655,-0.0752,0.0366,0.0101,0.078,0.409,0.548,0.564,0.587,0.382,0.504,0.532,0.523,-0.0381,-0.0305,-0.0979,-0.42,-0.131,-0.086,-0.0959,-0.219
CCC1=C[C@@H]2CN(C1)Cc1c([nH]c3ccccc13)[C@@](C(=O)OC)(c1cc3c(cc1OC)N(C)[C@H]1[C@@](O)(C(=O)OC)[C@H](OC(C)=O)[C@]4(CC)C=CCN5CC[C@]31[C@@H]54)C2 [Vinorelbine (Navelbine)],0.571,0.587,0.595,0.614,0.971,0.976,0.98,0.983,0.489,0.544,0.598,0.621,0.975,0.98,0.983,0.988,0.928,0.949,0.961,0.969,0.967,0.978,0.982,0.987,0.907,0.914,0.922,0.926,0.949,0.964,0.968,0.972
CCc1ccc(CCOc2ccc(CC3SC(=O)NC3=O)cc2)nc1 (stereo not drawn) [Pioglitazone (Actos)],-0.11,-0.125,-0.103,-0.0806,-0.0965,-0.0693,-0.0516,0.0915,-0.113,-0.0372,0.0193,0.114,-0.102,-0.0405,0.0194,0.192,0.53,0.578,0.604,0.598,0.416,0.476,0.498,0.506,,,,,,,,
O=C(Nc1ccc(OC(F)(F)F)cc1)c1sccc1NCc1ccnc2ccccc12,0.0561,-0.00441,-0.0537,-0.177,0.00246,-0.0266,-0.0424,-0.000118,-0.0212,0.051,0.0902,0.117,-0.0347,0.0399,0.0489,0.0855,0.534,0.568,0.593,0.603,0.0922,0.306,0.33,0.355,-0.0142,-0.0478,-0.122,-0.26,-0.426,-0.341,-0.386,-0.562
C[C@]1(c2nc3c(C(N)=O)cccc3[nH]2)CCCN1 [ABT-888 (Veliparib)],-0.0659,-0.0358,-0.0424,0.0616,-0.0937,-0.0475,-0.078,-0.068,-0.0353,-0.0127,0.0158,0.166,-0.0568,0.0163,0.019,0.0852,,,,,,,,,,,,,,,,
Cc1cnc(Nc2ccc(OCCN3CCCC3)cc2)nc1Nc1cccc(S(=O)(=O)NC(C)(C)C)c1,-0.0562,-0.0523,-0.0582,-0.0993,0.149,0.111,-0.00563,0.00366,-0.0587,-0.0475,-0.0161,0.0198,0.127,0.122,0.0513,0.0765,0.273,0.437,0.468,0.492,0.205,0.275,0.289,0.307,,,,,,,,
C[C@]12CC[C@@H]3c4ccc(O)cc4CC[C@H]3[C@@H]1CCC2=O [Estrone],0.0961,0.0749,0.0943,-0.00298,0.0954,0.046,0.0242,-0.126,0.0282,0.0899,0.127,0.0988,0.0277,0.0438,0.0954,0.209,0.474,0.569,0.585,0.601,0.271,0.43,0.447,0.475,,,,,,,,
CS(=O)(=O)c1cccc(CNc2nc(Nc3ccc4c(c3)CCC(=O)N4)ncc2C(F)(F)F)c1,0.0502,0.00856,-0.0018,0.0705,-0.0504,-0.0365,-0.0145,0.085,-0.0177,0.0519,0.101,0.199,0.0169,0.0857,0.144,0.314,0.467,0.549,0.572,0.567,0.206,0.328,0.352,0.383,,,,,,,,
